A selection: hits, their analogues and other compounds. The true share with any hit is near 3.8%.
ADAM10 inh: inhibitors of human ADAM10. recombinant ADAM10, EDANS/DABCYL FRET peptide cleavage, 3 h. inhibition, % at 7 µM. O14672. 370,000 tested, 0.62% active;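 active = inhibition above a per-campaign cutoff equal to the mean of compounds falling between control-based bounds plus 3 SD, cut at about 20% in these data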;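 also: 0% = DMSO wells while the 100% control is not disclosed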
FGF22 binding: shifts melting point of recombinant human FGF22; Q9HCT0; recombinant FGF22 thermal shift, SYPRO orange fluorescence; percent of sucrose octasulfate shift, DMSO zero; activity (Tm shift, normalised), % at 9.99 µM; 340,000 tested, 1.5% active; AID 651658;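 active = mean Tm shift, scaled 0 neutral to 100 positive control, at about 1.3% or above, every replicate too, limit read from the data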
ADAM17 inh: inhibits human ADAM17; recombinant ADAM17, EDANS/DABCYL FRET peptide cleavage; inhibition, % at 6.95 µM; 370,000 tested, 0.83% active;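 active = inhibition above the mean of compounds lying between control limits plus 3 SD, set per campaign, cut at about 8.5% in these data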;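 also: 0% = DMSO-only wells as the low control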
Target sequence (P78536 215-824 limits assumed): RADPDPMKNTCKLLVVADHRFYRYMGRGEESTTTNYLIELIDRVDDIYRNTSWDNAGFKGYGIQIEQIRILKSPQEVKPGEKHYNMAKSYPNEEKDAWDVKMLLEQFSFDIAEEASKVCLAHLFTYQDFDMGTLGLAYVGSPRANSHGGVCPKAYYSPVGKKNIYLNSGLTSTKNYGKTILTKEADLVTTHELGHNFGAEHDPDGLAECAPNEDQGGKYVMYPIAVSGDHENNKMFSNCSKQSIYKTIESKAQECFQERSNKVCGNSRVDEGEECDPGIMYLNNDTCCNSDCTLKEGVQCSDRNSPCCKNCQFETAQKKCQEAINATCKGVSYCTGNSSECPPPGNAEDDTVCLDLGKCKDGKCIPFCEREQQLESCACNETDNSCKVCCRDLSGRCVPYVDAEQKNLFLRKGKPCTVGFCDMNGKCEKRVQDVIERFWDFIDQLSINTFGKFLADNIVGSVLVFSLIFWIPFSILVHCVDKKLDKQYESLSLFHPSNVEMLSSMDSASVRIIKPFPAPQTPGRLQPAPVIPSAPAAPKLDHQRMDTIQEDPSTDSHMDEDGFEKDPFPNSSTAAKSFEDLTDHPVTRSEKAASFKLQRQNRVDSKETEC
KLK7 zymogen act: activators of human kallikrein-7 zymogen; purified proKLK7, EDANS-DABCYL substrate fluorescence; 100% is mature enzyme control, 0% vehicle; activation, % at 7 µM; AID 652039; 370,000 tested, 0.9% active; P49862;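 active = activation above the mean of all tested compounds plus 3 SD, computed per campaign excluding outliers beyond control limits, cut at about 13% in these data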
rRNA inh HTS: inhibits bacterial ribosomal RNA function over humanized ribosomes | E. coli WT GFP vs humanized-ribosome RFP mutants, fluorescence, 24 h; hits give low values; DMSO median 0, no signal -100 | GFP signal change (wild-type ribosome), % (concentration not given with the values) | 350,000 tested, 1.6% active;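 active = significant combined selectivity score with lowered wild-type GFP, culture density cut under 30%, mutant RFP and density less affected; inactive = any of these conditions unmet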
* marks the source's active call; other numbers are inactive results; i = inactive; x = no result given.

SMILES	ADAM10 inh	FGF22 binding	ADAM17 inh	KLK7 zymogen act	rRNA inh HTS
COc1ccc(CCNC(=O)[C@@]2(Sc3ccc(C)cc3)CC(=O)N(C(C)C)[C@@H]2c2ccc(CO)cc2I)cc1	x	1.3*	x	x	x
CC(C)C#Cc1ccc([C@H]2[C@H]3CN(C(=O)NC4CCCCC4)CC(=O)N3[C@H]2CO)cc1	x	x	x	x	4.4
Cc1noc(C)c1NC(=O)Nc1cccc2c1O[C@@H](CN(C)C(=O)NC1CCCCC1)[C@H](C)CN([C@@H](C)CO)C2=O	x	-0.1	x	x	1.7
CN(c1ccc(C(=O)Nc2cccc(O)c2)cc1)S(=O)(=O)c1ccccc1	2.6	1.1	1.4	-0.4	-27.2
CN(C)c1ccc(/C=N/NC(=O)CCc2c[nH]c3ccccc23)cc1	-292.8	43.9*	-113.0	0.0	0.1
O=C(c1ccccc1)c1c[nH]cc1-c1ccccc1	5.6	x	2.9	0.4	x
Cc1ccc(-c2nnc(N3CCN(C(=O)COc4cccc(C)c4)CC3)c3ccccc23)cc1	7.0	0.0	-1.1	0.3	-33.2*
CCC(=O)N[C@H]1CC[C@H](CC(=O)NCC2CCCCC2)O[C@H]1CO	x	-0.1	x	x	2.3
CCCCN(C(=O)CCn1c(=O)oc2ccccc21)c1ccccc1	-7.0	-0.5	-4.6	-0.2	-26.9*
Cc1ccc(SCCC(=O)Nc2ccccc2Br)cc1	0.2	42.9*	-0.6	0.0	-2.5
CC(C)CN1CCN(Cc2ccc3ncccc3c2)CC1CCO (centres undefined)	-1.6	43.8*	-0.5	0.3	x
O=C(O)c1cc(-n2nnnc2SCc2ccc([N+](=O)[O-])cc2)ccc1Cl	-0.8	0.1	0.6	0.4	-2.4
COc1ccc(S(=O)(=O)Nc2ccc3c(c2)C(=O)N([C@@H](C)CO)C[C@H](C)[C@H](CN(C)C(=O)c2ccccc2)OCCCC[C@@H](C)O3)cc1	x	-0.7	x	x	0.8
O=C(COC(=O)/C=C/c1ccc(Cl)cc1)Nc1cccc(S(=O)(=O)NC2=NCCCCC2)c1	2.7	0.1	1.2	0.4	-20.1*
CCc1cc2c(nc1CC)CCCN2S(=O)(=O)c1c(C)noc1C	-7.7	43.0*	-3.4	-0.1	-43.4
S=C1NCCOCCOCCOCCNC(=S)N2CCOCCOCCN1CCOCCOCC2	-4.7	43.4*	-2.8	0.4	13.1
Nc1ccc2nc(-c3ccccn3)[nH]c2c1	-20.4	x	-9.4	-1.2	x
COc1ccc(C[C@H]2CCn3nncc3COC[C@@H](CC(C)C)NC2=O)cc1	x	x	x	x	4.4
O=C(O)C(Cc1ccnc2ccccc12)=NO	-8.0	-0.3	-5.7	0.5	24.6
COC(=O)C[C@@H]1CC[C@H]2[C@H](COc3ccc(NS(=O)(=O)c4ccc(F)cc4)cc3C(=O)N2C)O1	x	x	x	x	0.1
N=c1sccn1CC(=O)Nc1ccc(S(N)(=O)=O)cc1	-0.6	-0.3	-4.7	0.5	6.4
C/C=C/c1ccc([C@H]2[C@@H](CNC(C)C)N(C(=O)c3ccccn3)[C@H]2CO)cc1	x	x	x	x	0.4
O=C(/C=C\c1ccccc1)Nc1ccc(NC(=O)c2ccco2)cc1	-4.8	1.5*	1.5	3.9	1.5
CCOC(=O)CNc1c(-c2ccc(O)cc2)nc2ccc(Cl)cn12	-94.5	x	-30.4	-5.2	x
C[C@@H]1CN([C@H](C)CO)C(=O)c2cc(NS(=O)(=O)c3cccs3)ccc2O[C@@H](C)CCCCO[C@@H]1CN(C)C(=O)CCCN(C)C	x	-0.2	x	x	3.4
SMILES	ADAM10 inh	FGF22 binding	ADAM17 inh	KLK7 zymogen act	rRNA inh HTS
O=C(COc1ccc(Cl)cc1Cl)N/N=C/c1ccc[nH]1	8.4	-0.1	1.0	0.2	-22.3*
CCN(C(=O)CSc1nnc(-c2c[nH]c3ccccc23)o1)C1CCS(=O)(=O)C1 (centres undefined)	6.2	43.2*	0.4	0.1	4.0
Oc1ccc(C(=S)N2CCN(Cc3ccccc3)CC2)cc1	-0.4	0.2	-3.6	0.6	-7.0
O=C(COC(=O)c1cccc(NS(=O)(=O)c2ccc(F)c(F)c2)c1)NC(=O)NC1CCCC1	9.4	0.2	4.2	0.3	-36.5*
Cc1ccccc1NC(=O)Nc1cc(-c2ccccc2)nn1C	-1.8	-0.2	-1.0	-0.2	-3.0
CC(C)CC#Cc1cnc2c(c1)C(=O)N([C@@H](C)CO)C[C@@H](C)[C@@H](CN(C)C(=O)c1ccc(F)cc1)O2	x	-0.1	x	x	4.0
Cc1cccc2nc(CSc3ccccc3C(=O)O)cn12	3.3	0.3	0.1	-0.7	0.3
CN(c1ccccc1)S(=O)(=O)c1cccc(C(=O)OCC(=O)NCc2ccco2)c1	5.2	0.0	2.0	-0.1	-24.1*
COC(=O)c1c(C)[nH]c(C(=O)OCC(=O)c2ccc(C)s2)c1C	-3.1	0.0	-2.4	0.3	-19.9*
CNc1ccc2nnc(C(F)(F)C(F)(F)C(F)(F)F)n2n1	-5.4	43.1*	-2.8	0.0	11.2
Cc1ccc(OCC(=O)Nc2sc3c(c2C#N)CC(C)(C)NC3(C)C)cc1	9.9	43.5*	1.2	0.7	-7.2
NS(=O)(=O)c1ccc(CCNC(=O)c2ccc3c(c2)N(Cc2ccccc2)CCS3)cc1	-210.5	-0.1	-52.9	-16.3	3.7
C[C@H](CO)N1C[C@H](C)[C@H](CN(C)C)OCCCC[C@H](C)Oc2ccc(NS(=O)(=O)c3ccc(F)cc3)cc2C1=O	x	-0.1	x	x	-2.9
O=c1[nH]c(C2CCN(S(=O)(=O)c3ccccc3)CC2)nc2c1nnn2Cc1ccc2c(c1)OCCO2	17.0	-0.3	6.0	-0.1	-0.8
COc1ccc2c3c(n(C)c2c1)[C@H](CO)N(C(=O)Nc1ccc(F)cc1)CC31CN(S(=O)(=O)c2cccc(F)c2)C1	x	x	x	x	-0.1
COc1cc(/C=N/NC(=O)c2cccnc2)ccc1OCC(=O)Nc1ccc(C)cc1	-6.8	43.7*	-5.8	-273.5	-2.0
O=S(=O)(O)c1cccc(N=Nc2c(O)ccc3ccccc23)c1	8.1	-0.6	0.6	-0.7	-33.2*
Cc1cc(S(=O)(=O)N(Cc2ccc(F)cc2)CC2CCCO2)ccc1-n1cnnn1 (centres undefined)	-0.7	-0.2	-2.3	-0.5	-20.8*
CCN(CC)CCN1C(=O)c2ccccc2NC1c1ccc(N(C)C)cc1 (centres undefined)	i	x	-162.6	2.8	x
C=CCOc1c(Br)cc(CNn2c(C)n[nH]c2=S)cc1OCC	3.1	-0.3	-1.8	-0.4	-30.7*
COc1cc(NC(=O)COC(=O)/C=C/c2ccc(O)c(OC)c2)cc(OC)c1	-39.7	0.3	-11.2	-5.8	-28.9*
O=C(CN1C(=O)NC2(CCc3ccccc32)C1=O)c1ccc(Br)s1 (centres undefined)	-0.7	-0.3	2.3	-0.4	-30.5*
CCCN(C)C[C@@H]1Oc2ncc(-c3ccccc3F)cc2C(=O)N([C@H](C)CO)C[C@@H]1C	x	0.9	x	x	1.4
O=C(Nc1ccccc1F)N[C@@H]1CC[C@H](CCNC(=O)C2CCC2)O[C@@H]1CO	x	0.0	x	x	-0.5
